In PubChem BioAssay AID1508622 (National Center for Advancing Translational Sciences (NCATS), 2021):
Calls of active or inactive are those of the source. Calls come from the whole dose curve; as a rule, active = well fitted activation curve with a large enough effect; inconclusive = small, poorly fitted or top-dose-only effect; inactive = no such curve, though single readings can be large or run the other way.

Assay: Confirmatory qHTS for Identification of Small Molecule Activators of Huntingtin-Antisense Promoter Activity
Settings: HEK293 HTT-AS promoter firefly luciferase reporter, 24 h; series mostly up to 57.5 µM
Description: Assay Provider: Russell L. Margolis M.D.
Department Neurology, Johns Hopkins University School of Medicine, Baltimore, MD
Huntington's Disease (HD) is a neurodegenerative disorder caused by a CAG repeat expansion in exon 1 of huntingtin (HTT). While there are currently no disease-modifying treatments for HD, recent efforts have focused on development of nucleotide-based therapeutics to lower HTT expression. As an alternative to siRNA or oligonucleotide methods, we hypothesized that suppression of HTT expression might be accomplished by small molecules that either (1) directly decrease HTT expression by suppressing HTT promoter activity or (2) indirectly decrease HTT expression by increasing the promoter activity of HTT-AS, the gene antisense to HTT that appears to inhibit expression of HTT.
We developed and employed a high throughput screen for modifiers of HTT and HTT-AS promoter activity using luminescent reporter HEK293 cells; of the 52,041 compounds tested, we identified 898 replicable hits. We used a rigorous stepwise approach to assess compound toxicity and the capacity of the compounds to specifically lower huntingtin protein in 5 different cell lines, including HEK293 cells, HD lymphoblastoid cells, mouse primary neurons, HD iPSCs differentiated into cortical-like neurons, and HD hESCs. We found no compounds which were able to lower huntingtin without lowering cell viability in all assays, though the potential efficacy of a few compounds at non-toxic doses could not be excluded.
SEQUENCE No. (1, 2, 3, etc.); […] (e.g., Cells, Incubation, Reagent, etc.); VALUE and DESCRIPTION.
1; Reagent; 4 uL; 2,500 Hek293 luciferase reporter cells per wells
3; Compound; 23 nL; Control inhibitor / compound library
5; Reagent; 2.5 uL; Firefly Luc reagent; Dual-Glo Luciferase Reporter Assay System (Promega)
6; Time; 10 min; room temperature incubation
7; Detection; Luminescence; FLuc
NOTES (numbers refer to sequence above)
1; High-throughput screening, measuring luminescence from a Hek293 luciferase reporter, was performed in 1,536 well white-walled tissue-culture treated plates. 2,500 cells were plated in 4 uL of Opti-MEM per well using a Multidrop Combi Reagent Dispenser (ThermoFisher).
2; Assay plates were cultured for 24 hours.
3; Control inhibitor (PTC124; final concentration of 50 uM) and compound library (at final concentrations of 460 nM - 57.5 uM) were added to the assay plate using the Kalypsis Pintool Robotic System equipped with 1536 pinheads.
4; Cells were then incubated for 24 hours at 37C prior to luminescence measurements.
5; In all cases, luminescence was measured using the Dual-Glo Luciferase Reporter Assay System (Promega) following the manufacturer's instructions.
6; Room temperature incubation.
7; Luminescence signal was obtained using the PerkinElmer ViewLux plate reader. Results were normalized to vehicle control (0% activity) and zero RLU (-100% activity).

Structure (SMILES) | outcome
CCCOc1ccc(C2SCC(=O)Nc3c2c(C)nn3-c2cccc(C)c2)cc1OC (configuration not stated) | inactive
O=c1c2ccccc2nc(/C=C\c2ccc(F)cc2)n1-c1ccccc1F | inactive
O=c1c2ccccc2nc(/C=C/c2cccc3ccccc23)n1-c1ccccc1Cl | inactive
CC(C)(O)C=CC(=O)[C@](C)(O)[C@H]1[C@H](O)C[C@]2(C)[C@@H]3CC=C4[C@@H](C=C(O)C(=O)C4(C)C)[C@]3(C)C(=O)C[C@@]12C | inactive
O=C(N[C@H]1CN2CCC1CC2)c1ccc(Cl)cc1 | inactive
Cc1cccc(-n2c(/C=C\c3cccc(Br)c3)nc3ccccc3c2=O)c1 | inactive
Cc1cc(-n2c(/C=C/c3ccc(Br)s3)nc3ccccc3c2=O)ccc1Br | inactive
CCN(CC)C(=O)c1ccc(NC(=O)CCn2nc(-c3ccc(Cl)cc3)c3ccccc3c2=O)cc1 | inactive
CCCCc1ccc(NC(=O)c2cccn(Cc3ccc(Cl)cc3)c2=O)cc1 | inactive
CCOc1ccc(NC(=O)c2cccn(Cc3cccc(Cl)c3)c2=O)cc1 | inactive
CC(C)N[C@@H]1CCn2c(=O)[nH]c3cccc(c32)[C@@H]1O | inactive
CCN(CC)C(=O)N[C@@H]1C=C2c3cccc4[nH]cc(c34)C[C@@H]2N(C)C1 | inactive
Cc1ccccc1Cn1cccc(C(=O)Nc2nc3ccccc3s2)c1=O | inactive
N#Cc1ccccc1NC(=O)c1cccn(Cc2ccccc2)c1=O | inactive
Cc1ccc(-n2c(/C=C/c3ccc(Br)s3)nc3ccccc3c2=O)cc1 | inactive
COC(=O)c1ccc(NC(=O)c2cccn(Cc3ccccc3C)c2=O)cc1 | inactive
CSc1ccc(CN2CCN(C(=O)COc3cccc(C)c3)CC2)cc1 | inactive
Nc1c(C(=O)Nc2ccc(Cl)c(C(F)(F)F)c2)sc2nc3c(cc12)N1CCC3CC1 | inactive
CCOC(=O)c1ccc(NC(=O)c2cccn(Cc3ccccc3F)c2=O)cc1 | inactive
COc1cccc(C2SCC(=O)Nc3c2c(C)nn3-c2ccc(C)c(Cl)c2)c1OC (configuration not stated) | inactive
Cc1ccc(-n2c(/C=C\c3ccc(F)c(F)c3)nc3ccccc3c2=O)c(C)c1 | inactive
COc1ccc(-n2c(/C=C\c3ccccc3F)nc3ccccc3c2=O)cc1OC | inactive
